Measured values taken from PubChem BioAssay.
Values without a mark were called inactive. A call without a number means that no potency is given here. For some of these results: Potency and affinity values are given separately. Calls of active or inactive are those of the source. Unless noted, how the calls were made is not given here.

Key:
[1] = antimalarial activity against Dd2 strain (AID 2302;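 active means growth inhibition above 50% at the single 2 µM test dose, taken to imply half-maximal potency below 2 µM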); details: P. falciparum Dd2 in RBCs, LDH growth readout, 72 h; at 2 µM; hits give high values
[2] = HepG2 cytotoxicity, primary screen, cytotoxicity control for P. falciparum antimalarial project, cell-based, ATP luminescence (AID 2303;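 active means inhibition above 50%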); details: HepG2 viability, 24-48 h, at 10 µM, hits give high values
[3] = target: L-lactate dehydrogenase (Plasmodium falciparum (isolate CDC / Honduras)) (UniProt Q27743); test: PfLDH activity inhibition – cell lysate, 3D7 strain, counter-screen for P. falciparum growth inhibition project (AID 2304); details: P. falciparum 3D7 crude extract, LDH APAD/NBT absorbance; at 2 µM; hits give high values
Chain of L-lactate dehydrogenase (Plasmodium falciparum (isolate CDC / Honduras)) (Q27743 whole entry, looked up): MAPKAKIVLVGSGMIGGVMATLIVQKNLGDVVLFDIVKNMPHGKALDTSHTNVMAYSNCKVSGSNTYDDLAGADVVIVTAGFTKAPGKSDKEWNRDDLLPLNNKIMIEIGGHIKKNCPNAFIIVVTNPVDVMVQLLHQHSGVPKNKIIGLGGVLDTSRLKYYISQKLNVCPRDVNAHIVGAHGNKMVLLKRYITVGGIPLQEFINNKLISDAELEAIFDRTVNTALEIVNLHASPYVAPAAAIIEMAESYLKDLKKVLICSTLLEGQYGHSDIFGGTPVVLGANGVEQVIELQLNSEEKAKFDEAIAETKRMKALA

[4] = inhibition of 3D7 malaria parasite growth – strain 3D7 (AID 2306); details: P. falciparum 3D7 erythrocytic growth, LDH absorbance, 72 h; at 2 µM; hits give high values
[5] = target: Calcium-dependent protein kinase 1 (Plasmodium falciparum (isolate 3D7)) (UniProt P62344); test: PfCDPK1 kinase inhibitors, biochemical, TCAMS library (AID 1159585; cut-off not given, nearly all actives have IC50 up to about 0.98 µM;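 further: inhibitors leave more ATP so luminescence rises with inhibition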); details: recombinant PfCDPK1, Kinase-Glo ATP depletion luminescence
Chain of Calcium-dependent protein kinase 1 (Plasmodium falciparum (isolate 3D7)) (P62344 whole entry, looked up): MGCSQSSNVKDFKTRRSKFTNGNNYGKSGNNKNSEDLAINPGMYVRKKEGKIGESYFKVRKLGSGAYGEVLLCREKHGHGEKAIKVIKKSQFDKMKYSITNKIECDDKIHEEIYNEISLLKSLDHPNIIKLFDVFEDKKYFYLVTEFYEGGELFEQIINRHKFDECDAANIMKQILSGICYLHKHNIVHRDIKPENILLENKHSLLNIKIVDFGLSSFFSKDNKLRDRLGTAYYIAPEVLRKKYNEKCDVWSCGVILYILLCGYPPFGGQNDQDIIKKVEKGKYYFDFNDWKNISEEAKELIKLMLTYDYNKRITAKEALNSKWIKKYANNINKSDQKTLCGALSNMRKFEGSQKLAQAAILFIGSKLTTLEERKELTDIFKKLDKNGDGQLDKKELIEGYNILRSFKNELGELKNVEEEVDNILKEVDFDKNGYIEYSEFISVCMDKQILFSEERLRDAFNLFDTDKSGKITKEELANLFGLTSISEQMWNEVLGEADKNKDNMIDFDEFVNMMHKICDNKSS

[6] = target: Plasmodium falciparum protein kinase 6 (PK6, PF3D7_1337100) (UniProt Q8IDW1); test: PfPK6 kinase inhibitors, biochemical, TCAMS library (AID 1159586); details: recombinant PfPK6, Kinase-Glo ATP depletion luminescence
Chain of Plasmodium falciparum protein kinase 6 (PK6, PF3D7_1337100) (Q8IDW1 1-305): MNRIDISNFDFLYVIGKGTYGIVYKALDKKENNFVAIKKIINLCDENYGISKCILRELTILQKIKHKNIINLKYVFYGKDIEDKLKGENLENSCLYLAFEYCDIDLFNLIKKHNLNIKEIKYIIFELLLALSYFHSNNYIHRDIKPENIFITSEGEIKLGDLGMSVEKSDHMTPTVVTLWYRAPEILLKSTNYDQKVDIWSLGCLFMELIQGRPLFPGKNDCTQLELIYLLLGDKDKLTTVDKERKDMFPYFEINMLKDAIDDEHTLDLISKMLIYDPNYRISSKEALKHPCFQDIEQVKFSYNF

[7] = target: Protein kinase 7 (PK7), Plasmodium falciparum 3D7 (PF3D7_0213400) (UniProt Q7YTF7); test: inhibition of Plasmodium PK7 catalytic activity – biochemical, TCAMS antimalarial set, Kinase-Glo luminescence (AID 1159587); details: recombinant PfPK7, Kinase-Glo ATP depletion luminescence
Chain of Protein kinase 7 (PK7), Plasmodium falciparum 3D7 (PF3D7_0213400) (Q7YTF7 1-343): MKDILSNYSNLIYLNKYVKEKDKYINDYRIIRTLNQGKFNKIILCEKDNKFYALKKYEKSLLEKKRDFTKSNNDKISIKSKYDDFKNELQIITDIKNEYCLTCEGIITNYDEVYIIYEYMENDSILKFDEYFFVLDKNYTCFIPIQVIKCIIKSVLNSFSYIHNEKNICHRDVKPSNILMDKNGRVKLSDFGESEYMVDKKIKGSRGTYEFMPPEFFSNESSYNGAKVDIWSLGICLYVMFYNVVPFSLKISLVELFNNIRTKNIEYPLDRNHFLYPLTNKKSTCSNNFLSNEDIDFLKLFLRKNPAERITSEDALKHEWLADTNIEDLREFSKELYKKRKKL

[8] = target: Calcium-dependent protein kinase 4 (Plasmodium falciparum (isolate 3D7)) (UniProt Q8IBS5); test: PfCDPK4 kinase inhibitors, biochemical, TCAMS library (AID 1159588; cut-off not given, nearly all actives have IC50 up to about 0.91 µM); details: recombinant PfCDPK4, Kinase-Glo ATP depletion luminescence
Chain of Calcium-dependent protein kinase 4 (Plasmodium falciparum (isolate 3D7)) (Q8IBS5 whole entry, looked up): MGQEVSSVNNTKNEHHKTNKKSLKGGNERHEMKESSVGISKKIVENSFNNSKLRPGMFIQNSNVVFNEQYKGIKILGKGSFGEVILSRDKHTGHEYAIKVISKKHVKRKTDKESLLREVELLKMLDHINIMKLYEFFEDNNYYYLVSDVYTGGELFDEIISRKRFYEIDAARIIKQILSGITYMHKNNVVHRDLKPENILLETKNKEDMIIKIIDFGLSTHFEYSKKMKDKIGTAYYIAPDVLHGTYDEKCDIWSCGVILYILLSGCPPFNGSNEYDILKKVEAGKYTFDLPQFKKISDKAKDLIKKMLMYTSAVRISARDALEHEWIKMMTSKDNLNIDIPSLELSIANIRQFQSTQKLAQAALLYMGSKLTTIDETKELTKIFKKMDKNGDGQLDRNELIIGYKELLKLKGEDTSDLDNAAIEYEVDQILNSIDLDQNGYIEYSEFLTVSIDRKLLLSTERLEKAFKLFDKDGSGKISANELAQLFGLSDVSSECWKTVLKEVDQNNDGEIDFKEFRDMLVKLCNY

Row | Structure (SMILES) | growth inhibition [1] | inhibition [2] | inhibition [3] [%] | growth inhibition [4] | outcome [5] | outcome [6] | outcome [7] | outcome [8]
1 | CC(C)c1ccc(NC(=O)c2ccc(NCCCN(C)Cc3ccccc3)c([N+](=O)[O-])c2)cc1 | 35% | 21% | -2 | 101% (active) | inactive | inactive | inactive | inactive
2 | Cc1cc(CNCCCCCCCNCc2ccc(Cl)cc2)ccc1O | 0% | 13% | -4 | 97% (active) | inactive | inactive | inactive | inactive
3 | COc1ccc2nccc([C@@H](O)CN3CCC(NC(=O)c4ccc5nc(-n6cccc6)sc5c4)CC3)c2c1 | 40% | 26% | -2 | 90% (active) | inactive | inactive | inactive | inactive
4 | O=C(Nc1cccc(-c2ccc(-c3nc4ccc(F)cc4[nH]3)s2)c1)c1ccncc1 | 29% | 74% (active) | -8 | 96% (active) | inactive | inactive | inactive | inactive
5 | CCCCOC(=O)c1ccc(Nc2cc(C)nc3ccc(OC)cc23)cc1 | 96% (active) | 4% | -5 | 100% (active) | inactive | inactive | inactive | inactive
6 | CC(C)(C)c1ccc2nc(-c3ccc(/C=C/C(=O)NCc4ccc(Cl)c(Cl)c4)cc3)[nH]c2c1 | 17% | 41% | 0 | 97% (active) | inactive | inactive | inactive | inactive
7 | O=S(=O)(NCCN1CCCC1)c1ccc(-c2cccc(CNCc3ccccc3)c2)s1 | 43% | 44% | 0 | 94% (active) | inactive | inactive | inactive | inactive
8 | COc1ccc(-c2cc(C(=O)N[C@@H](CC3CCCCC3)C(=O)NCCN3CCCC3)ccc2O)cc1 | 12% | 12% | 2 | 90% (active) | inactive | inactive | inactive | inactive
9 | Cc1cc(NN=Cc2cccc([N+](=O)[O-])c2)c2ccccc2n1 | 98% (active) | -9% | 3 | 101% (active) | inactive | inactive | inactive | inactive
10 | COc1cccc(-c2csc(C(=O)NCC3CCN(Cc4ccc(C(C)(C)C)cc4)C3)c2)c1 (configuration not stated) | 10% | 30% | -2 | 95% (active) | inactive | inactive | inactive | inactive
11 | Cc1ccc(-c2[nH]n3c(=O)c4c(nc3c2C)CCCC4)cc1 | 87% (active) | 16% | -1 | 97% (active) | inactive | inactive | inactive | inactive
12 | O=C(/C=C/c1ccc(Cl)c(Cl)c1)NCCCCCN1CCCN(C(=O)Nc2cc(Cl)cc(Cl)c2)CC1 | 4% | 53% (active) | 6 | 96% (active) | inactive | inactive | inactive | inactive
13 | O=S1(=O)C=C(c2ccccc2)CC1 | 44% | 57% (active) | -1 | 97% (active) | inactive | inactive | inactive | inactive
14 | O=C(Nc1ccc(-c2ccccc2)cc1)Nc1cccc(Cn2cnc(N3CCCNCC3)cc2=O)c1 | 13% | 8% | 4 | 88% (active) | inactive | inactive | inactive | inactive
